Assay results as given in PubChem BioAssay AID652058 (Broad Institute, 2013).
The whole screen tested about 1,200 compounds, of which about 870 (72%) were called active. Another 3% or so got no clear call; they are omitted.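 The calls were made as follows: active = every test run fits a falling curve whose half-maximal concentration is at most twice the top valid dose; inconclusive = runs disagree, or flat 30 to 70% inhibition, or poor fit; inactive = every run inactive: flat, rising or weaker potency.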 The set was probably picked from earlier hits. The list is a sample of the results. Results with a measured potency or affinity are listed apart.

Assay: blockers of HIV-1 ZM109 envelope-driven cell-cell fusion – HeLa effector, CEM target cells, luciferase, cherry-pick, dose response (AID 652058);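 also: 0% = neutral control wells and -100% = maraviroc 300 nM wells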
Conditions: HeLa Env/CEM cell fusion, 16-24 h; series mostly up to 35 µM

Activity change, negative = inhibition, inactive:
O=C(c1ccc(Cl)cc1)N1CCCCC(Sc2nnc(-c3ccc4c(c3)OCO4)o2)C1=O (stereo unspecified)
O=C(C[C@H]1C[C@H]2c3cc(NC(=O)Cc4ccncc4)ccc3O[C@H]2[C@@H](CO)O1)NCc1ccncc1
COc1cccc(S(=O)(=O)N[C@H]2CC[C@H](CC(=O)NCc3ccncc3)O[C@@H]2CO)c1
Cn1c(-c2ccc(Cl)cc2)ccc(C#N)c1=O
Cc1onc(-c2ccccc2)c1C(=O)OCCOc1cccc(Cl)c1
Cn1cccc1C(=O)OCC(=O)NCCc1ccc(S(N)(=O)=O)cc1
Cn1c(=O)c2c(nc(NCCc3ccccc3)n2Cc2ccccc2)n(C)c1=O
COc1ccc(S(=O)(=O)N2CCCCC2)cc1NC(=O)CCCOc1ccc(C)cc1
CCOC(=O)CN1CCCc2nc(C)c(C)cc21
COCc1[nH]nc2c1C(c1ccc(F)cc1)N(Cc1ccccc1)C2=O (stereo unspecified)
CC(=O)Nc1ccc(C(=O)OCC(=O)NC(=O)NCc2ccccc2)cc1
CCN(CC)S(=O)(=O)c1ccc(NC(=O)Nc2cccc(C(F)(F)F)c2)cc1
CCN(CC)S(=O)(=O)c1cccc(NC(=O)c2ccc(-n3nc(C)cc3C)cc2)c1
CC(C)(C)c1ccc(-n2ncc3c2CCCC3NC(=O)CN2CCCC2=O)cc1 (stereo unspecified)
C[C@H](CO)N1C[C@H](C)[C@H](CN(C)S(=O)(=O)c2ccccc2)Oc2cc(Br)ccc2S1(=O)=O
CC(C)(C)c1ccc(OCCC(=O)Nc2cccc(S(=O)(=O)N3CCOCC3)c2)cc1
CCc1nc(N2CCCCC2C)c2oc3ccccc3c2n1 (stereo unspecified)
CCc1nc(N2CCCCC2)c2oc3ccccc3c2n1
NC(=S)c1ccc(OCCCc2ccccc2)cc1 111% [at 8 µM]
O=C1c2cccc(OCc3ccc(F)cc3)c2CCN1Cc1ccccc1
Nc1nc2c(ncn2[C@@H]2O[C@H](C(=O)NCC(c3ccccc3)c3ccccc3)[C@@H](O)[C@H]2O)c(=O)[nH]1
Nc1ncn([C@H]2C[C@H](O)[C@@H](CO)O2)c(=O)n1
O=S(=O)(NC1CC1)c1ccc(S(=O)(=O)N2CCCc3ccccc32)cc1
O=C(Cn1ncc2c(=O)oc3ccccc3c21)N1CCC(N2CCCCC2)CC1
O=C(CCNC(=O)c1ccc(Br)cc1)NNC(=O)COc1ccccc1F
O=C(NCCc1ccccc1)c1ccc2c(c1)OCCO2
CC(=O)c1c(C)[nH]c(C(=O)OCCCCN2C(=O)c3ccccc3C2=O)c1C
CC(C)C#Cc1ccc2c(c1)O[C@@H](CN(C)C(=O)C1CCCCC1)[C@H](C)CN([C@H](C)CO)S2(=O)=O
COc1ccc(-c2ccc3c(c2)[C@@H]2[C@@H](CCN2C(=O)NC2CCCC2)[C@H](CO)N3C)cc1
N#CCSc1nnc(-c2sc3ccccc3c2Cl)o1
C[C@@H]1CN([C@H](C)CO)S(=O)(=O)c2ccc(-c3ccccc3)cc2O[C@@H]1CN(C)Cc1ccccc1
CCOc1ccc(NC2c3ccccc3C(=O)N2Cc2ccco2)cc1 (stereo unspecified)
Cc1ccc(S(=O)(=O)N(C)C[C@H]2Oc3ccc(NC(=O)Nc4cccc5ccccc45)cc3C(=O)N([C@H](C)CO)C[C@@H]2C)cc1
C[C@@H]1CN([C@H](C)CO)C(=O)c2cc(NC(=O)Nc3ccccc3)ccc2O[C@@H]1CN(C)S(=O)(=O)c1ccccc1
COc1ccccc1C#Cc1ccc([C@H]2[C@H](C#N)N(C(=O)C3CCCC3)[C@H]2CO)cc1
CCCCS(=O)(=O)N1CCN(C(=O)C(=O)c2cccc(C(F)(F)F)c2)CC1
COc1ccc(C)cc1NC(=O)CCNS(=O)(=O)c1ccc2c(c1)CC(C)N2C(C)=O (stereo unspecified)
COc1ccc(NC(=O)C(=O)NCC2CCCN2S(=O)(=O)c2cccs2)cc1 (stereo unspecified)
O=C(Nc1ccc(C(=O)OC2CCCCC2)cc1)c1ccncc1
Cc1cccc(/C=N\Nc2cn[nH]c(=O)c2Cl)c1
COc1ccc(NC(=O)CN2CCC(C(N)=O)(N3CCCCC3)CC2)cc1
O=C(Cc1ccncc1)N[C@H]1CC[C@@H](CCn2cc(-c3ccccc3F)nn2)O[C@@H]1CO
O=C(Nc1cccc(F)c1)N[C@@H]1CC[C@H](CCNS(=O)(=O)c2cccc(Cl)c2)O[C@@H]1CO
O=C(CCN1CCCCC1)N[C@@H]1CC[C@@H](CCn2cc(-c3ccccc3)nn2)O[C@@H]1CO
O=C(Nc1cccc(F)c1)N[C@H]1CC[C@@H](CCNS(=O)(=O)c2cccc(Cl)c2)O[C@H]1CO
COc1ccc(-c2cn(CC[C@H]3CC[C@H](NS(=O)(=O)c4ccccc4C)[C@H](CO)O3)nn2)cc1
CN(C)Cc1cn(CC[C@@H]2CC[C@H](N)[C@H](CO)O2)nn1
COc1ccc(-c2c(C)nn3c(C(F)(F)F)cc(C)nc23)cc1
CCCNC(=O)C[C@@H]1C[C@H]2c3cc(NC(=O)c4cccnc4)ccc3O[C@H]2[C@H](CO)O1
Cc1cccc(C)c1N(CC(O)Cn1c2ccccc2c2ccccc21)S(C)(=O)=O (stereo unspecified)
CCNC(=O)C[C@@H]1CC[C@@H]2[C@H](COC[C@@H](O)CN2C(=O)c2ccccn2)O1
O=C(Nc1nc(-c2ccc3c(c2)OCO3)cs1)c1ccncc1
CS(=O)(=O)N1CCc2cc(-c3csc(NC(=O)Cc4cccs4)n3)ccc21
CCOC(=O)[C@@H]1[C@H]2COc3cc(OC)ccc3[C@H]2N2C(=O)N(c3cccc(F)c3)C(=O)[C@@]12C
O=C(C[C@@H]1C[C@@H]2c3cc(NC(=O)c4ccc5c(c4)OCO5)ccc3O[C@@H]2[C@@H](CO)O1)NCc1ccc(Oc2ccccc2)cc1
O=C(C[C@@H]1C[C@@H]2c3cc(NS(=O)(=O)c4ccc(F)cc4)ccc3O[C@@H]2[C@H](CO)O1)NCc1ccccc1F
COc1ccccc1CNC(=O)C[C@H]1C[C@@H]2c3cc(NC(=O)c4cccnc4)ccc3O[C@@H]2[C@@H](CO)O1
O=C(C[C@@H]1C[C@@H]2c3cc(NC(=O)Nc4ccccc4)ccc3O[C@@H]2[C@@H](CO)O1)NCc1ccccc1
COC(=O)Cn1cnc2c(Cl)nc(F)nc21
CN(C)C(=O)C[C@@H]1C[C@@H]2c3cc(NS(=O)(=O)c4ccc(F)cc4)ccc3O[C@@H]2[C@@H](CO)O1
CCCNC(=O)C[C@@H]1C[C@@H]2c3cc(NC(=O)CN(C)C)ccc3O[C@@H]2[C@H](CO)O1
CCCNC(=O)C[C@@H]1C[C@@H]2c3cc(NC(=O)Cc4ccncc4)ccc3O[C@@H]2[C@H](CO)O1
O=C(C[C@H]1C[C@H]2c3cc(NC(=O)C4CCC4)ccc3O[C@H]2[C@@H](CO)O1)NCc1ccc2c(c1)OCO2
O=C(C[C@H]1C[C@@H]2c3cc(NC(=O)C4CCOCC4)ccc3O[C@@H]2[C@H](CO)O1)NCc1ccccc1
O=C(C[C@@H]1C[C@H]2c3cc(NC(=O)C4CCC4)ccc3O[C@H]2[C@H](CO)O1)NCC(F)(F)F
CN(C)C(=O)C[C@@H]1C[C@H]2c3cc(NS(=O)(=O)c4ccc(F)cc4)ccc3O[C@H]2[C@H](CO)O1
CC(=O)OC1c2ccccc2C(=O)N1c1ccccc1C (stereo unspecified)
O=C(COC(=O)c1cccc(S(=O)(=O)N2CCOCC2)c1)NCc1ccccc1
Cc1ccc(S(=O)(=O)N(C)c2ccc(C(=O)N3CCN(Cc4ccc5c(c4)OCO5)CC3)cc2)cc1
c1ccc(CSc2nnc([C@@H]3CCCN3)o2)cc1
Cc1nnc(SC(=O)N2c3ccccc3Sc3ccccc32)s1
Cc1ccccc1-n1c(=O)c2ccccc2n2cnnc12
O=c1c2ccccc2nnn1CSc1nnc(COc2ccc(Cl)cc2)n1Cc1ccco1
O=C(CNC(=O)c1cccc(-n2cccc2)c1)Nc1ccccc1Br
Cc1ccc(S(=O)(=O)N[C@@H]2CC[C@H](CCNC(=O)c3ccccc3F)O[C@H]2CO)cc1
COc1cccc(S(=O)(=O)N[C@H]2CC[C@@H](CCN)O[C@@H]2CO)c1
O=C(NCC[C@@H]1CC[C@@H](NS(=O)(=O)c2ccccc2F)[C@@H](CO)O1)c1ccc(F)cc1
COc1ccccc1S(=O)(=O)N[C@H]1CC[C@H](CC(=O)N2CCN(C)CC2)O[C@H]1CO
COc1cc(-c2cc(OC)c(O)c(OC)c2)cc(OC)c1O
Cc1ccc(C2Oc3ccccc3C3=C2C(c2cccs2)n2ncnc2N3)cc1 (stereo unspecified)
O=C(NCCCN1CCc2ccccc2C1)Nc1ccc(Cl)cc1
O=C(CN1CCCN(Cc2ccc(F)cc2Cl)C1=O)NC1CCCCCCC1
CCN(CC)S(=O)(=O)c1cccc(S(=O)(=O)c2cccc(S(=O)(=O)N(CC)CC)c2)c1
CS(=O)(=O)N(Cc1ccc(Cl)cc1)c1ccc(C(=O)NCCC2=CCCCC2)cc1
CCCNC(=O)C[C@H]1C[C@H]2c3cc(NC(=O)Cc4ccncc4)ccc3O[C@H]2[C@H](CO)O1
COc1ccc2c3c([nH]c2c1)[C@H](CO)N(C(=O)Nc1cccc(F)c1)CC31CCN(S(=O)(=O)c2ccccc2)CC1
COc1ccc(S(=O)(=O)N[C@@H]2CC[C@@H](CC(=O)NCCc3ccncc3)O[C@@H]2CO)cc1
CCCCOc1ccc(S(=O)(=O)Nc2cccnc2)cc1
CC(=O)c1ccc(S(=O)(=O)N2CCN(c3nc4c(C)c(C)ccc4cc3C#N)CC2)cc1
O=C(Nc1nc2ccccc2[nH]1)c1ccccc1F
Cc1ccc(NC(=O)c2ccc(CN3CCc4ccccc4C3)cc2)cc1
O=C(Nc1ccc(Cl)cc1)Nc1cccc(C(=O)O)c1
COC(=O)[C@H](Cc1ccccc1)NC(=O)Cn1cnc(C(=O)Nc2ccc(C)c(C)c2)n1
Cn1c(CN2CCCCC2)nc2cc(NC(=O)c3ccc(Cl)cc3)ccc21
Cc1ccc(NC(=O)c2ccc(OCC3CCCO3)cc2)cc1Cl (stereo unspecified)
O=C(COc1ccc(-n2cnnn2)cc1)Nc1ccc(F)c(F)c1
